# Reference: PubChem BioAssay AID2685 (National Center for Advancing Translational Sciences (NCATS), 2010)
# Screen size: about 320,000 compounds; about 2,100 (0.66%) were called active. Roughly 53% stayed inconclusive and do not appear here. The sample holds actives, similar compounds and a random draw of the others, so the mix is not that of the screen. Calls follow the shape of the dose curve; as a rule, active = well fitted inhibition curve with a large enough effect in the signal ratio, with a control signal flat (not every such curve was filed as active); inconclusive = small, poorly fitted or top-dose-only effect, or effect the other way, or a change in a side signal; inactive = flat fitted curve, though single readings scatter; the % refers to the signal ratio.
# Experiment: qHTS Assay for Lipid Storage Modulators in Drosophila S3 Cells;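 as to cell number change: cells counted by Cell Tracker Red CMTPX staining in the red channel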; as to lipid storage change, negative = inhibition: % is scaled to controls: 0 for no effect and ±100 for the full control effect
# Details: BODIPY lipid droplet fluorescence, 18-24 h, cells fed with added oleic acid; cell number change: measured here: cell count max response; series mostly up to 46.1 µM; lipid storage change, negative = inhibition: at the top concentration
# Procedure, shortened: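 Laser-scanning cytometry quantifies lipid droplet accumulation (500–530 nm total intensity; droplet/cell object ratio) in oleic acid-fed (400 uM added) Drosophila S3 cells treated with a concentration series. 20 uM Triacsin C defined 100% inhibition.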
# Potency is read from the fitted curve at half-maximal effect.
Compound,"lipid storage change, negative = inhibition",cell number change [%],Potency,outcome
Cc1ccc(C(=O)Nc2nc(-c3ccccn3)cs2)s1,–,-8.64,2.06 µM (active),–
O=C(c1ccc(N2CCN(C(=O)c3ccccc3)CC2)cc1)c1cccc(F)c1,–,0.901,2.06 µM (active),–
CCOC(=O)C1=C(C)N=c2s/c(=C/c3ccc(OCC(=O)O)cc3)c(=O)n2C1c1ccc(OC)cc1OC (centres undefined),–,-12.6,11.6 µM (active),–
COc1ccc(-c2cc(C(=O)Nc3nc4ccccc4s3)c3ccccc3n2)cc1OC,24.3% (inactive),2.3,–,–
COc1ccc(/C=C2\SC(=O)N(CCNC(=O)C3CC4C=CC3C4)C2=O)cc1 (centres undefined),22.3% (inactive),–,–,–
Cc1ccccc1NC(=O)CCC(=O)OCCCC(F)(F)C(F)(F)F,20.7% (inactive),12.7,–,–
O=C(c1ccccc1)N1CCN(CC(O)COc2ccc(Br)cc2)CC1 (centres undefined),–,–,–,inactive
O=C(NCCN1CCOCC1)c1sc2ccccc2c1Cl,-5.29% (inactive),-1.8,–,–
Nc1cc(C(=O)OCC(=O)N2CCCC2=O)ccc1Cl,–,–,–,inactive
COc1ccc(CCN(Cc2ccc(C(C)C)cc2)S(=O)(=O)c2ccc(S(=O)(=O)N(C)C)cc2)cc1OC,0.0067% (inactive),-3.06,–,–
CCOC(=O)c1c(-c2ccccc2)csc1NC(=O)/C(C#N)=C/c1ccc(OC)c(OC)c1,15.7% (inactive),-0.159,–,–
Cc1cc(Cl)c2oc(C(=O)N(C)CCCCN3CCOCC3)c(C)c2c1,–,-10.7,1.3 µM (active),–
Cc1ccc(-c2ccc(=O)n(CCC(=O)N3CCN(Cc4ccccc4)CC3)n2)cc1,–,–,–,inactive
O=C(Nc1ccccc1-c1nc2ccccc2[nH]c1=O)c1cccs1,–,7.26,9.2 µM (active),–
CCOc1ccccc1NS(=O)(=O)c1ccc(OC)c(OC)c1,3.17% (inactive),-6.31,–,–
COCC(=O)Nc1ccc(OCc2ccccc2)cc1,–,4,–,inactive
Cc1c(N(C(=O)c2cnccn2)C2(C(=O)NC3CCCC3)CCCCC2)c(=O)n(-c2ccccc2)n1C,–,-4,–,inactive
c1ccc(-c2nnc(-c3ccccc3)o2)cc1,–,0.828,–,inactive
CN1CCC(N(C)CC(O)c2ccccc2)CC1 (centres undefined),-18.8% (inactive),-4.15,–,–
O=C(COC(=O)c1cccc(S(=O)(=O)N2CCc3ccccc32)c1)Nc1ncc(C(F)(F)F)cc1Cl,-12.9% (inactive),-1.02,–,–
COc1ccc(C(=O)COC(=O)C(CCSC)NC(=O)COc2ccccc2)cc1 (centres undefined),7.97% (inactive),-12.5,–,–
O=C(NN1CCOCC1)c1cc(-c2ccc(Br)s2)nc2ccccc12,9.94% (inactive),18.5,–,–
CC(/C=C/c1ccccc1)=N/NC(=O)c1cnccn1,–,9.37,–,inactive
CCCCN1C(=O)/C(=c2\sc3nc(=O)c(-c4ccccc4)nn3c2=O)c2ccccc21,-21.2% (inactive),-10.9,–,–

Compound,"lipid storage change, negative = inhibition",cell number change [%],Potency,outcome
CC(C)(C)C1CCc2c(sc(NC(=O)CSc3nnc(-c4ccccc4)o3)c2C#N)C1 (centres undefined),–,-0.658,4.11 µM (active),–
CCOc1ccccc1N=C1SC(CC(=O)Nc2ccc(OC)cc2OC)C(=O)N1CCC1=CCCCC1 (centres undefined),–,-18.8,25.9 µM (active),–
CC1=NN(C(=O)Cc2ccc([N+](=O)[O-])cc2)C(O)(C(F)(F)C(F)(F)F)C1 (centres undefined),5.48% (inactive),24,–,–
CC(C)NC(=O)C(Cc1ccccc1)N1C(=O)c2ccccc2C1=O (centres undefined),0.505% (inactive),-13.7,–,–
O=C(NCCNC(=O)c1ccccc1O)c1ccccc1O,–,-28.8,9.2 µM (active),–
COc1ccc2c(c1)[nH]c1c(=O)n(N)cnc12,8.27% (inactive),6.47,–,–
Cc1ccccc1OCCNc1ccc(C(F)(F)F)cc1[N+](=O)[O-],-9.82% (inactive),-21,–,–
Cc1ccc(CC(=O)Nc2ncc([N+](=O)[O-])s2)cc1,-18.5% (inactive),2.17,–,–
O=c1oc2ccccc2c(N2CCCCC2)c1CN1CCCC1,–,20.3,–,inactive
Cc1ccnc(NC(=O)/C=C/c2cccs2)c1,-0.722% (inactive),-3.66,–,–
COc1ccc2[nH]c3c(=O)n(CCCC(=O)NC4CCC(C)CC4)c(=S)[nH]c3c2c1 (centres undefined),–,6.49,2.31 µM (active),–
Cc1c(C(=O)N2CCN(CCc3ccccn3)CC2)oc2ccc(F)cc12,-2.08% (inactive),0.99,–,–
COc1cccc(CN2CC(C(=O)NCCCn3cccn3)CCC2=O)c1 (centres undefined),-17.1% (inactive),0.348,–,–
Cc1cc(C)n(-c2ccc(Cl)c(C(=O)Nc3ccc(OC(F)(F)F)cc3)n2)n1,19.9% (inactive),14.5,–,–
CC(=O)N(Cc1ccco1)C1(C(=O)NC2CCCCC2)CCCCC1,1.16% (inactive),-0.0608,–,–
CCc1cccc(OCC(=O)Nc2cc(S(=O)(=O)N3CCOCC3)ccc2N2CCCC2)c1,–,-12.1,13 µM (active),–
O=C(CNc1cccc(S(=O)(=O)N2CCOCC2)c1)Nc1ccccc1F,–,4.62,–,inactive
O=C(Oc1ccc(/C=N/O)cc1)c1ccccc1Cl,14.4% (inactive),-11.5,–,–
CC(=O)NC(c1cccs1)c1cc(Br)c2cccnc2c1O (centres undefined),10.4% (inactive),16.4,–,–
NC(=O)c1nsc(C(=O)N(Cc2ccco2)C(C(=O)NCc2ccc(F)cc2)c2ccc(O)cc2)c1N (centres undefined),–,–,–,inactive
Cc1noc(C)c1COc1ccc(C(=O)NCC2CCCO2)cc1 (centres undefined),-9.48% (inactive),-13.5,–,–
CCCCSc1nnc([C@@H]2CCCN2C(=O)OC(C)(C)C)o1,11.2% (inactive),-21.2,–,–
Cc1cc(C)c(NC(=O)CS(=O)CC(=O)NCC2CCCO2)c(C)c1 (centres undefined),4.71% (inactive),3.77,–,–
